# Test results as given in PubChem BioAssay.
# Assay: probe aLAP1 signal on lysate-treated microarray – cell lysate, small-molecule microarray, COS7 lysate, primary screen (AID 1124);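 note: lysate comes from COS7 cells expressing LAP1 and is applied at 0.3 µg/mL; score merges spot fluorescence near 667 nm with signal-to-noise over triplicate slides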
# Details: probe aLAP1, fluorescence, higher = more signal
row,Compound,composite z-score
1,COC(=O)[C@@]1(Cc2ccc(OC)cc2)[C@H]2c3cc(C(=O)N4CCCC4)n(Cc4ccsc4Br)c3C[C@H]2CN1C(=O)c1ccccc1,0.0786
2,CCOC(=O)C[C@H]1[C@H](OC(=O)Cc2ccc3c(c2)OCO3)[C@@H](NC(=O)c2ccc(-c3ccccc3)cc2)c2cc(OCCCO)ccc2N1C(=O)c1ccc2ccccc2n1,0.0968
3,COC(=O)[C@@]1(Cc2ccc(F)cc2)[C@H]2c3cc(C(=O)N(C)C)n(CC4CC4)c3C[C@H]2CN1C(=O)c1ccccc1,0.698
4,CCCCC(=C=CC[C@@H](O)c1ccccc1OCCO)CCO,0.257
5,COc1ccc([Si](C)(C)[C@@H]2[C@@H](CCO)O[C@]3(C(=O)N(Cc4ccc(N5C(=O)COc6ccccc65)cc4)c4ccccc43)[C@H]2C)cc1,0.844
6,CC1CC/C=C\[C@H]2OC34C=CCN(Cn5nnc6ccccc65)C(=O)[C@H]3N(C(CO)C(C)C)C(=O)[C@@H]4C2C(=O)O1 (stereo partly specified),0.549
7,CCCCN1CC=CC23O[C@@H]4/C=C\CCC(C)OC(=O)C4[C@H]2C(=O)N(CCCCCO)[C@@H]3C1=O (stereo partly specified),1.34
8,O=C1C[C@]2(c3ccc([N+](=O)[O-])cc3)C(=O)N(CCN3CCOCC3)c3cc(CO)ccc3[C@H]2N1C1CCCCC1,-0.467
9,O=C(O)[C@@]1(CCS(=O)(=O)c2ccccc2)COC(c2ccc(OCCCO)cc2)=N1,0.0237
10,COc1ccc(C(O)C2C=CC3C(=O)N(c4ccccc4)C(=O)C3N2Nc2ccc(C(C)C)cc2)cc1OCc1ccccc1 (stereo unspecified),0.902
11,CC(C)C(=C=CC[C@@H](O)c1ccccc1OCCO)CCO,-0.412
12,CN(C)C(=O)[C@]1(Cc2ccccc2CN=[N+]=[N-])N=C(c2ccc(OCCCO)cc2)O[C@@H]1c1ccccc1CN=[N+]=[N-],0.751
13,COc1ccc(C(=O)Nc2cccc(CN3C(=O)[C@]4(O[C@H](CCO)[C@@H]([Si](C)(C)c5ccc(OC)cc5)[C@@H]4C)c4ccccc43)c2)cc1,0.593
14,CCCCCC1=C2CNC(CCC)(C(=O)OC)C=C2C(C)C1=O (stereo unspecified),0.448
15,CCOC(=O)C[C@H]1[C@H](OC(=O)c2cc3ccccc3oc2=O)[C@@H](NC(=O)Cc2ccc(OC)cc2)c2cc(OCCCO)ccc2N1C(=O)c1ccccc1,-0.0727
16,COc1ccc([C@H]2C[C@H]3C(Br)=C[C@@H]2C(=O)[C@]32CO2)cc1,-0.0737
17,CCOC(=O)C1=CCC(c2ccccc2)N(S(=O)(=O)CC[Si](C)(C)C)C1 (stereo unspecified),-0.0394
18,O=C1NCC(=O)N2[C@@H]1C[C@@H](C(=O)O)[C@H]2c1cccc(OCCO)c1,1.03

row,Compound,composite z-score
1,COCCOC(=O)N1C(=O)[C@@]2(c3cc(C#CC4=CCCCC4)ccc31)[C@H](C(=O)N1CCc3cc(OC)c(OC)cc3C1)[C@H]1C(=O)O[C@H](c3ccccc3)[C@H](c3ccccc3)N1[C@@H]2c1ccc(OCCO)cc1,0.378
2,O=C(NCC(F)(F)F)[C@@H]1c2ccccc2C(=O)N(C2CCCCC2)[C@H]1c1ccc(CO)cc1,-0.797
3,CC(C)OC(=O)C=C1C[C@@H](c2ccccc2C(F)(F)F)O[C@@H](c2ccccc2C(F)(F)F)O1,0.354
4,COc1ccc([Si](C)(C)[C@H]2[C@H](CC(=O)N3Cc4ccccc4C[C@H]3CO)O[C@@]3(C(=O)N(Cc4ccc(N5CCC5=O)cc4)c4ccccc43)[C@@H]2C)cc1,1.19
5,C=CCC(OC(C)=O)[C@@H]1[C@@H](N(Cc2cccc3ccccc23)C(=O)c2ccc(-c3ccccc3)cc2)c2cc(OCCCO)ccc2N1C(=O)Cc1ccc(OC)cc1 (stereo partly specified),-0.0691
6,COc1ccc(CCNC(=O)[C@@H]2c3ccccc3C(=O)N(C3Cc4ccccc4C3)[C@H]2c2ccc(CO)cc2)cc1,0.0554
7,C=CCNC(=O)[C@H]1[C@@H]2C(=O)O[C@@H](c3ccccc3)[C@@H](c3ccccc3)N2[C@@H](c2ccc(O)cc2)[C@]12C(=O)N(C(=O)OCCOC)c1ccc(C#CCNC(N)=O)cc12,0.0793
8,C=CCC(OC(C)=O)[C@@H]1[C@@H](N(Cc2ccc(-c3cccc(C(F)(F)F)c3)o2)C(=O)Cc2ccc(F)cc2)c2cc(OCCCO)ccc2N1C(=O)Cc1ccc(OC)cc1 (stereo partly specified),-0.348
9,Cc1ccc(S[C@]2(C(=O)NCC(F)(F)F)CC(=O)N(C(C)C)[C@@H]2c2ccc(CO)cc2I)cc1,0.106
10,O=C1NC(=O)C2C1C=CC(C(O)c1ccccc1)N2Nc1ccc(Cl)cc1Cl (stereo unspecified),1.23
11,COc1ccc([Si](C)(C)[C@H]2[C@H](CCO)O[C@@]3(C(=O)N(C)c4c(Br)cc(C)cc43)[C@@H]2C)cc1,0.0847
12,CN1C(=O)C2C=CC(C(O)c3ccc(-c4ccccc4)s3)N(N(c3ccccc3)c3ccccc3)C2C1=O (stereo unspecified),-0.149
13,COc1ccc(CCNC(=O)[C@@]2(Sc3ccc(C)cc3)CC(=O)N(C3CCCCC3)[C@@H]2c2ccc(CO)cc2I)cc1,0.284
14,C=CCNC(=O)[C@H]1[C@@H]2C(=O)O[C@@H](c3ccccc3)[C@@H](c3ccccc3)N2[C@@H](c2ccccc2OCCO)[C@]12C(=O)Nc1ccc(C#CC3=CCCCC3)cc12,1.37
15,C[N+](C)(C)CCCC[C@@H]1NC(=O)[C@@H]2C[C@H](C(=O)NCCCCCN)[C@H](c3cccc(OCCO)c3)N2C1=O,-0.207
16,C=C/C=C/[C@H]1C(=C)CN([C@@H](Cc2ccccc2)C(=O)OC)[C@@H]1[C@H](O)Cc1ccccc1,0.161
17,CN1C(=O)C2C=CC(C(O)c3ccc(I)cc3)N(N3CCCCC3)C2C1=O (stereo unspecified),0.879
18,O=C1[C@H]2C=C(Br)[C@H](C[C@@H]2c2ccccc2)[C@@]12CO2,-0.187
